Data: the supplement of paper PMC6992640

The molecules below were run on WHIM2 (cells of a triple-negative basal-like breast cancer xenograft) (assay: cell viability of combination (% of vehicle); higher = less cytotoxic). Details: 1 µM; 72 h; partner dose: 10 nM.
Description: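 PDX cells were treated for 72 h with each drug at 1 µM plus afatinib (10 nM; 1 µM for WHIM30). Luciferase viability is expressed as percent of vehicle.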

Point of comparison: `CC[C@H](C)[C@H]1O[C@]2(CC[C@@H]1C)C[C@@H]1C[C@@H](C/C=C(\C)[C@@H](O[C@H]3C[C@H](OC)[C@@H](O[C@H]4C[C@H](OC)[C@@H](O)[C@H](C)O4)[C@H](C)O3)[C@@H](C)/C=C/C=C3\CO[C@@H]4[C@H](O)C(C)=C[C@@H](C(=O)O1)[C@]34O)O2` [Ivermectin] + CN(C)C/C=C/C(=O)Nc1cc2c(Nc3ccc(F)c(Cl)c3)ncnc2cc1O[C@H]1CCOC1 [Afatinib], “cell viability of combination” value 44.5. Against it:
- COc1ccc2c(O[C@H]3CC4C(=O)N(C)CCCC/C=C\[C@H]5C[C@@]5(C(=O)NS(=O)(=O)C5CC5)NC(=O)[C@@H]4C3)cc(-c3nc(C(C)C)cs3)nc2c1C (stereo not given in full) [Simeprevir] + CN(C)C/C=C/C(=O)Nc1cc2c(Nc3ccc(F)c(Cl)c3)ncnc2cc1O[C@H]1CCOC1 [Afatinib] — higher, 46.8
- CO[C@@]12[C@H](COC(N)=O)C3=C(C(=O)C(C)=C(N)C3=O)N1C[C@@H]1N[C@@H]12 [Mitomycin C] + CN(C)C/C=C/C(=O)Nc1cc2c(Nc3ccc(F)c(Cl)c3)ncnc2cc1O[C@H]1CCOC1 [Afatinib] — lower, 35.1
- COc1cc2c(Oc3ccc4[nH]c(C)cc4c3F)ncnc2cc1OCCCN1CCCC1 [Cediranib (AZD217)] + CN(C)C/C=C/C(=O)Nc1cc2c(Nc3ccc(F)c(Cl)c3)ncnc2cc1O[C@H]1CCOC1 [Afatinib] — lower, 31.6
- Cc1c(-c2ccc(O)cc2)n(Cc2ccc(OCCN3CCCCCC3)cc2)c2ccc(O)cc12.Cl [Bazedoxifene HCl] + CN(C)C/C=C/C(=O)Nc1cc2c(Nc3ccc(F)c(Cl)c3)ncnc2cc1O[C@H]1CCOC1 [Afatinib] — higher, 49.7
